High-throughput results: PubChem BioAssay, National Center for Advancing Translational Sciences (NCATS)
Hits are enriched below; roughly 19% of the tested compounds scored in any of these assays.
IL1B secr inh – qHTS for Inhibitors of Inflammasome Signaling: IL-1-beta AlphaLISA Primary Screen | THP-1 LPS/ATP IL-1B secretion, AlphaLISA, 16 h; stronger effect = lower value | 360,000 compounds, 4.7% hits | AID 743279, 2014 | activity change, % at 57.5 µM; in the data active = activity change below about -50%; inconclusive = mostly about -30% to -49%
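Secreted IL-1B measured by AlphaLISA bead assay after 16 h compound exposure of THP-1 cells; compounds (final up to 57.5 uM) added 1 h before LPS (250 ng/mL) and ATP (1.25 mM) stimulation; lower signal means less secretion.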
DT40 TDP1 no CPT – qHTS for Inhibitors of human tyrosyl-DNA phosphodiesterase 1 (TDP1): qHTS in cells in absence of CPT | DT40 Tdp1-/- hTDP1 cells, no CPT, ATP luminescence, 48 h | Potency, µM (titrated, usually from 46.2 µM), most hits filed as inhibitors | 420,000 compounds, 15% hits; also: nearly all actives have a fitted effect of over 55% in size
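Chicken DT40 Tdp1-/- cells stably complemented with human TDP1 were seeded at 400 cells/well with DMSO in place of 20 nM camptothecin. After compound pinning, cells grew at least 48 hr at 37 °C; viability read by CellTiter-Glo luminescence.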
DT40 TDP1 CPT – qHTS for Inhibitors of human tyrosyl-DNA phosphodiesterase 1 (TDP1): qHTS in cells in presence of CPT; 420,000 compounds, 12% hits; chicken DT40 Tdp1-/-;hTDP1 cells + 20 nM CPT, ATP luminescence, 48 h; Potency, µM (titrated, usually from 46.2 µM), usual class: inhibitors; also: nearly all actives have a fitted effect of over 55% in size
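Chicken DT40 Tdp1-/- cells stably complemented with human TDP1 were seeded at 400 cells/well in medium containing 20 nM camptothecin, exposed to pin-transferred compounds, and grown at 37 °C for at least 48 hr. Viability was read as ATP luminescence.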
uPA surface inh – qHTS for Inhibitors of Cell Surface uPA Generation; cell surface uPA generation assay, qHTS; Potency, µM (doses to about 38.3 µM), actives largely listed as inhibitors; 330,000 compounds, 0.31% hits; AID 540303, 2011; active = well fitted inhibition curve with a large enough effect; inconclusive = small, poorly fitted or top-dose-only effect; inactive = no such curve, though single readings can be large or run the other way; tested in mouse RAW 264.7 cells; also: nearly all actives have a fitted effect of over 55% in size
HT1080 IDH1KD tx – qHTS for induction of synthetic lethality in tumor cells producing 2HG: qHTS for the HT-1080-IDH1KD cell line. 360,000 compounds, 2% hits. Potency, µM (doses to about 46.1 µM), most hits filed as cytotoxic. HT-1080 IDH1 knockdown viability, ATP luminescence, 48 h
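After a 2 h attachment period, IDH1KD HT-1080 cells took pin-transferred compound for 48 h at 37 °C; ATP-based luminescence after 10 min room-temperature reagent incubation reported viability.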
HT1080-NT tox – qHTS for induction of synthetic lethality in tumor cells producing 2HG: qHTS for the HT-1080-NT fibrosarcoma cell line; HT-1080-NT fibrosarcoma viability, CellTiter-Glo ATP luminescence, 48 h; Potency, µM (doses to about 46.1 µM), usual class: cytotoxic; 360,000 compounds, 1.6% hits;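 also: NT is the 2HG producing partner of a matched IDH1 knockdown line; nearly all actives have a fitted effect of over 55% in size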
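HT-1080-NT; 750 cells/well; 5% FBS RPMI; 48 h compound, 37 degrees C; CellTiter-Glo luminescence; curve fitting and curve-class assignment.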
Hits are given with their value; – = inactive; ? = inconclusive; · = no result given; [ ] = dose if it differs, or a comment. Unless noted, calls follow the shape of the dose curve; as a rule, active = well fitted curve in the direction sought with a large enough effect; inconclusive = small, poorly fitted or top-dose-only effect, or another doubt; inactive = no such curve, though single readings can be large; an effect the other way counts as inactive or inconclusive.

SMILES	IL1B secr inh	DT40 TDP1 no CPT	DT40 TDP1 CPT	uPA surface inh	HT1080 IDH1KD tx	HT1080-NT tox
COc1ccc(NC(=O)c2ccc(C(=O)c3ccccc3)o2)cc1	–	2.1µM	?	–	–	–
COc1ccc(S(=O)(=O)NC2CC(=O)N(c3ccc(C)c(C)c3)C2)cc1 (stereo not given)	–	16µM	?	–	–	–
CCc1nn(CC(=O)NCCCN(CC(C)C)CC(C)C)c(=O)c2cc3sc(C)cc3n12	·	?	–	·	·	·
Cc1ccc(S(=O)(=O)NCCc2nnc3ccc(SCc4ccccc4C)nn23)cc1	·	16.4µM	16.4µM	·	·	·
CCOC(=O)C1CCCN(C(=O)c2cc(C#N)cs2)CC1 (stereo not given)	–	–	–	·	–	–
NC(=O)[C@H]1CC2(CC(c3cccc(NC(=O)CC(c4ccccc4)c4ccccc4)c3)=NO2)CN1C(=O)c1ccccc1C(=O)c1ccccc1 (stereo not given in full)	–	?	13µM	–	–	–
O=[N+]([O-])c1ccc(-n2cnc3ccccc32)c([N+](=O)[O-])c1	–	?	?	–	–	–
Cn1ncc(Cl)c1C(=O)NCc1cc(C(C)(C)C)n[nH]1	–	18µM	?	–	?	–
CN1CCN(c2ccc(S(=O)(=O)N3CCCCC3)cc2NC(=O)c2ccc3ccccc3c2)CC1	-92	?	?	–	?	–
CSc1cccc(NC(=O)C2CCCN(S(=O)(=O)c3cccs3)C2)c1 (stereo not given)	–	18µM	?	–	–	–
COc1ccc(C(=O)Nc2sc(C)c(-c3ccccc3)c2C#N)cc1OC	–	21µM	?	–	?	–
Cc1nccn1CCOc1ccc(Cl)cc1	–	–	–	–	–	–
CCN(c1ccccc1)S(=O)(=O)c1cccc(C(=O)N(C)CC(=O)Nc2ccc(F)c(F)c2F)c1	?	18µM	15µM	–	–	–[9.24 µM]
Cc1csc2c(N3CCN(S(=O)(=O)c4ccc(Cl)cc4)CC3)ncnc12	–	23.1µM	–	–	–	–
CC(=O)Nc1ccc(-c2ccnc3c2CC(C(=O)NCC2CCOCC2)O3)cc1 (stereo not given)	–	4.1µM	4.6µM	·	?	?
Cc1cc(Cl)nc(-n2nc(C)cc2C)n1	–	–	–	–	–	–
O=C(COc1ccccc1F)Nc1ccccc1OCc1cc(=O)n2ccccc2n1	·	–	–	·	·	·
Cc1cc(C)c(S(=O)(=O)N2CCN(S(=O)(=O)N3CCOCC3)CC2)c(C)c1	–	–	–	–	–	–
CC(=O)c1cccc(NC(=O)CCCN2C(=O)COc3ccc(C)cc32)c1	·	?	18.4µM	·	·	·
O=C(CCc1nnc(Cc2c[nH]c3ccccc23)o1)NCCC1CCCCO1 (stereo not given)	–	–	–	·	–	–
OCCN=c1cc(-c2ccccc2)oc2ccc(Cl)cc12	-70	16µM	?	–	–	–
O=C(NCC(=O)N1CCN(C/C=C/c2ccccc2)CC1)c1ccc(Br)cc1	–	8.2µM	16µM	–	–	–
CCOc1ccc(CCNC(=O)CSCC(=O)Nc2ccc(OC)cc2)cc1OCC	–	?	–	–	–	–
OC[C@@H]1CN(CCN2CCOCC2)C[C@H](n2cnc3c(Nc4ccccc4)ncnc32)O1	–	–	–	·	–	–
CCCCN1CC(C)(C)[C@H](CC(=O)NC)C1=O	–	–	–	·	–	–
